# The source made the active and inactive calls. How the source made its calls: active means hit-call score of the fitted dose curve at least 0.9, where 1 is the maximum; inactive means score below 0.9.
# Test: ATG_NFI_CIS: Attagene CIS-FACTORIAL HepG2 Assay for human Nuclear Factor I (NFI) (AID 2282989)
# Conditions: HepG2 cis-regulatory reporter, NFI response element transcription; actives raise or lower the signal
# Experimental: ATG_CIS is a cell-based, multiplexed-readout assay that uses HepG2, a human liver cell line, with measurements taken at 24 hours after chemical dosing in a 24-well plate.ATG_NFI_CIS is one of 52 assay component(s) measured or calculated from the ATG_CIS assay. It is designed to make measurements of mRNA induction, a form of inducible reporter, as detected with fluorescence intensity signals by Reverse transcription polymerase chain reaction (RT-PCR) and Capillary electrophoresis technology.Data from the assay component ATG_NFI_CIS was analyzed into 1 assay endpoint. This assay endpoint, ATG_NFI_CIS, was analyzed with bidirectional fitting relative to DMSO as the negative control and baseline of activity. Using a type of inducible reporter, measures of mRNA for gain or loss-of-signal activity can be used to understand the reporter gene at the transcription factor-level as they relate to the gene NFIA. Furthermore, this assay endpoint can be referred to as a primary readout, because this assay has produced multiple assay endpoints where this one serves a reporter gene function. To generalize the intended target to other relatable targets, this assay endpoint is annotated to the dna binding intended target family, where the subfamily is nuclear factor I.
# Human liver HepG2 cells are transiently transfected with multiple reporter transcription units (MRTUs) in 6-well plates using FuGene 6 reagent (Roche; 3 ml FuGene/1 mg DNA). The MRTU constructs are regulated by a cis-regulating element (promoter). […] A major difference between the CIS and TRANS system is that in CIS activities of endogenous TFs are measured, whereas the TRANS assay evaluates changes in activities of exogenous, chimeric NR-Gal4 proteins. […] At the end of 24 hour incubation, total RNA was isolated using TriZol reagent (Invitrogen). The isolated RNA is then reverse-transcribed using oligo(dT) primer and Mo-MLV reverse transcriptase (Invitrogen) with DNAse I (Ambion) treatment for 30 min. The one-tenth of the produced cDNA was amplified by PCR using Taq DNA polymerase (Invitrogen) and two reporter sequence-specific primers. The PCR products were fluorescently labeled by primer extension with 6-arboxyfluorescein (6-FAM) 5'-labeled reporter sequence-specific primer (2 min at 95 C, 20 s at 68 C and 10 min at 72 C) and these products were digested with 5U of HpaI (New England Biolabs) for 2h at 37 C. The fragments were purified using Qiaquick PCR columns (Qiagen), analyzed on an ABI 3130xL genetic analyzer (Applied Biosystems) with peak positions identified by using a set of X-rhodamine (ROX)-labeled MapMarker1000 molecular weight standards (BioVentures). The raw capillary electrophoresis data was processed using Attagraph software (Attagene).
Structure (SMILES),outcome,AC50
CC1CCC(CO)CC1 (stereo not given),inactive,–
NNC(=O)CCCCC(=O)NN,inactive,–
NNc1nc(-c2ccc([N+](=O)[O-])cc2)cs1,inactive,–
CCOC=C(C(=O)OCC)C(=O)OCC,inactive,–
Cc1ccccc1OCC(=O)O,inactive,–
CC(C)(C)C1CCCCC1O (stereo not given),inactive,–
NCc1cccc(CN)c1,inactive,–
CC(C)[C@@H]1CC[C@@H](C)C[C@H]1O,inactive,–
c1cc2cccc3c4cccc5cccc(c(c1)c23)c54,inactive,–
COC1=CC(=O)C[C@@H](C)[C@]12Oc1c(Cl)c(OC)cc(OC)c1C2=O,inactive,–
Cc1cc(=O)oc2cc(O)ccc12,inactive,–
O=C(Nc1ccc(Cl)c(Cl)c1)c1cc(Cl)cc(Cl)c1O,inactive,–
CCCCCCCCCC=CCC1CC(=O)OC1=O (stereo not given),inactive,–
O=S(=O)(c1ccc(OCc2ccccc2)cc1)c1ccccc1O,–,33.4 µM (active)
CC[N+](CC)(CC)Cc1ccccc1,inactive,–
O=C(O)CN(CCCN(CC(=O)O)CC(=O)O)CC(=O)O,inactive,–
CCc1cccc(CC)c1NC(=O)C(=O)O,inactive,–
Cc1ccc2ccc3ccc(C)cc3c2c1,inactive,–
CCCCCCCCCCCCOC(=O)c1cc(O)c(O)c(O)c1,inactive,–
COCN(COC)c1nc(N(COC)COC)nc(N(COC)COC)n1,inactive,–

Structure (SMILES),outcome,AC50
FC(F)(F)C1(F)C(F)(F)C(F)(F)C(F)(F)C1(F)F,inactive,–
N=C(N)c1ccc(OCCCCCOc2ccc(C(=N)N)cc2)cc1,inactive,–
COc1cccc(O)c1,inactive,–
CCCCN(C)C,inactive,–
Cc1[nH]nc2c1N=C(c1ccccc1Cl)c1cc([N+](=O)[O-])ccc1N2,–,0.554 µM (active)
COc1ccc(C#N)cc1,inactive,–
CCCCCCCCCCCC(=O)NCCCN(C)C,–,17.1 µM (active)
CCN(CC)CC,inactive,–
CCOC(=O)c1nc(C(Cl)(Cl)Cl)n(-c2ccc(Cl)cc2Cl)n1,inactive,–
COC(=O)C(F)(F)C(F)(F)C(F)(F)F,inactive,–
Oc1cccc2c(O)cccc12,inactive,–
FC1(F)C=CC(F)(F)C1(F)F,inactive,–
FCOC(C(F)(F)F)C(F)(F)F,inactive,–
Nc1ccc(O)c(C(=O)O)c1,inactive,–
FC(OC(F)(F)C(F)(F)C(F)(F)F)C(F)(F)F (stereo not given),inactive,–
O=C(F)C(F)(F)C(F)(F)C(F)(F)C(=O)F,inactive,–
O=C(O)CCC(F)(F)C(F)(F)C(F)(F)C(F)(F)C(F)(F)F,inactive,–
O=C(F)C(F)(F)C(F)(F)C(F)(F)C(F)F,inactive,–
CCCCCCOC(=O)c1ccc(O)cc1,–,55 µM (active)
CC1=NN(c2ccccc2)C(=O)C1,inactive,–

# From PubChem BioAssay (EPA / NIEHS)
